Laboratory results reported in PubChem BioAssay AID393 (SGCOxCompounds, 2006).
Calls of active or inactive are those of the source. The rule behind the calls is not given here.

These compounds were tested against Serine/threonine-protein kinase pim-1 (Homo sapiens) (UniProt P11309) (assay: compound-induced PIM1 thermal stabilization – biophysical, human, melting temperature shift (AID 393)). Conditions: Thermal shift assay, active compounds read high; at 10 µM, protein 2 µM, buffer 10 mM PIPES, pH 6.5, NaCl 150 mM unless noted.
Chain of Serine/threonine-protein kinase pim-1 (Homo sapiens) (P11309 whole entry, looked up): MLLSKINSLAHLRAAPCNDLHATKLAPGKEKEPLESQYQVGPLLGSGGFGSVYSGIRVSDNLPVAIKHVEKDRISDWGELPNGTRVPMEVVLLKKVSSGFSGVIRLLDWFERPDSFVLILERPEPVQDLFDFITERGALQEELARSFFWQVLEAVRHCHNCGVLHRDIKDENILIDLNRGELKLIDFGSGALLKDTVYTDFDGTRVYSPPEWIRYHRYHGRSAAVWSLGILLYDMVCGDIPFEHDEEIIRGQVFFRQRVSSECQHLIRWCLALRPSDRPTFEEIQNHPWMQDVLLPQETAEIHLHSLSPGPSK

Row | Structure (SMILES) | Tm shift
1 | CCC(CO)Nc1ccc2ncc(-c3ccc(OC)nc3)n2n1 (stereo unspecified) | 4.1 Celsius (active)
2 | O=c1[nH]cnc2c1sc1nc3ccccc3cc12 | 3.3 Celsius (active)
3 | O=C1NC(=O)C(c2cn(CCCn3ccnc3)c3ccccc23)=C1Nc1ccccc1 | 3.1 Celsius [at 10 µM, protein 2 µM, buffer 10 mM Na Citrate, pH 6.5, NaCl 150 mM] (active)
4 | COc1cncc(-c2cnc3ccc(NC4CCOCC4)nn23)c1 | 3.31 Celsius (active)
5 | Clc1ccc(-c2cnc3ccc(NC4CCOCC4)nn23)cc1 | 7.28 Celsius (active)
6 | O=S(=O)(c1cccc2c(Cl)cccc12)N1CCCNCC1 | 3.27 Celsius [at 10 µM, protein 3 µM, buffer 10 mM HEPES] (active)
7 | COc1cccc(-c2cnn3ccc(Nc4cccc(Cl)c4)nc23)c1 | 6.16 Celsius (active)
8 | Oc1cccc(-c2cnc3ccc(NC4CCOCC4)nn23)c1 | 3.66 Celsius (active)
9 | Clc1cccc(-c2cnc3ccc(NCCc4ccccn4)nn23)c1 | 7.06 Celsius [at 5 µM, protein 1 µM, buffer 10 mM HEPES] (active)
10 | Oc1cccc(-c2cnc3ccc(NCC4CC4)nn23)c1 | 4.42 Celsius (active)
11 | CC(C)[C@@H](CO)Nc1ccc2ncc(-c3ccc(C#N)cc3)n2n1 | 4.53 Celsius (active)
12 | CN(C)CC1CCn2c(c(C3=C(c4cn(C)c5ccccc45)C(=O)NC3=O)c3ccccc32)C1 (stereo unspecified) | 4.9 Celsius [at 10 µM, protein 2 µM, buffer 10 mM Na Citrate, pH 6.5, NaCl 150 mM] (active)
13 | O=c1[nH]cnc2c1oc1ccc(Cl)cc12 | 3.41 Celsius (active)
14 | O=c1[nH]c(O)c2c1c1c3ccccc3nc1n1cncc21 | 9.3 Celsius [at 10 µM, protein 2 µM, buffer 10 mM Na Citrate, pH 6.5, NaCl 150 mM] (active)
15 | CCC(CO)Nc1ccc2ncc(-c3cccc(OC(F)(F)F)c3)n2n1 (stereo unspecified) | 9.04 Celsius (active)
16 | Fc1ccc(-c2cnc3ccc(NC4CCOCC4)nn23)cc1 | 7.86 Celsius (active)

Row | Structure (SMILES) | Tm shift
17 | O=C1Cc2c([nH]c3ccc(Br)cc23)-c2ccccc2N1 | 3.9 Celsius [at 10 µM, protein 2 µM, buffer 10 mM Na Citrate, pH 6.5, NaCl 150 mM] (active)
18 | COc1cc(O)c2c(c1)oc(=O)c1c3cc(O)c(O)cc3oc21 | 3.8 Celsius [at 10 µM, protein 2 µM, buffer 10 mM Na Citrate, pH 6.5, NaCl 150 mM] (active)
19 | CCN(CC)CCNC(=O)c1c(C)[nH]c(/C=C2\C(=O)Nc3ccc(Cl)cc32)c1C | 3.2 Celsius [at 10 µM, protein 2 µM, buffer 10 mM Na Citrate, pH 6.5, NaCl 150 mM] (active)
20 | O=C(c1ccc(Nc2nccc(-c3cc4ccccc4s3)n2)cc1)N1CCC(N2CCCC2)CC1 | 3.7 Celsius [at 10 µM, protein 2 µM, buffer 10 mM Na Citrate, pH 6.5, NaCl 150 mM] (active)
21 | OCC1=C(O)C(O)[C@@H](N2CNc3cc(Cl)c(Cl)cc32)O1 (stereo partly specified) | 3.7 Celsius [at 10 µM, protein 2 µM, buffer 10 mM Na Citrate, pH 6.5, NaCl 150 mM] (active)
22 | Nc1cccc(-c2cnn3ccc(Nc4cccc(Cl)c4)nc23)c1 | 6.21 Celsius (active)
23 | c1csc(-c2cnc3ccc(NCC4CC4)nn23)c1 | 4.75 Celsius [at 5 µM, protein 1 µM, buffer 10 mM HEPES] (active)
24 | NCCNC(O)(O)c1cccc2c(Cl)cccc12 | 3.5 Celsius [at 10 µM, protein 2 µM, buffer 10 mM Na Citrate, pH 6.5, NaCl 150 mM] (active)
25 | CCC(CO)Nc1ccc2ncc(-c3ccc(O)cc3)n2n1 (stereo unspecified) | 6.96 Celsius (active)
26 | O=C1Nc2ccc(I)cc2/C1=C/c1cc(Br)c(O)c(Br)c1 | 7.2 Celsius [at 10 µM, protein 2 µM, buffer 10 mM Na Citrate, pH 6.5, NaCl 150 mM] (active)
27 | CC(C)[C@@H](CO)Nc1ccc2ncc(-c3cccc(F)c3)n2n1 | 5.64 Celsius (active)
28 | Cc1cc(O)c2c(c1)C(=O)c1cc(O)cc(O)c1C2=O | 6.3 Celsius [at 10 µM, protein 2 µM, buffer 10 mM Na Citrate, pH 6.5, NaCl 150 mM] (active)
29 | CC(=O)Nc1cccc(-c2cnc3ccc(NC4CCOCC4)nn23)c1 | 3.48 Celsius (active)
30 | COc1ccc2oc3c(=O)[nH]cnc3c2c1 | 3.45 Celsius (active)
31 | Cc1cc(Br)c2c(c1)=C(c1[nH]c(=S)[nH]c1O)C(=O)N=2 | 4.68 Celsius (active)
